Rows were chosen to be rich in hits. Some 4.6% of all compounds tested hit in one or more screens of this group.
Cav3 T inh – Cav3.2 calcium influx blockers – cell-based, Fluo-4 calcium fluorescence, FDSS, MLSMR library, primary screen. Voltage-dependent T-type calcium channel subunit alpha-1H (Homo sapiens), O95180. Cav3.2-expressing cells; active compounds read low. B-score at 10 µM. hit rate 4% among 100,000. AID 449739, 2010;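 active = single-dose well whose peak fluorescence ratio is a statistical outlier from its plate by either plate-standardised score or position-corrected B-score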
NFkB transloc pot – enhancers of NFkB p65 translocation in HUVEC – imaging, IL-1B stimulus, high-content imaging, primary screen; HUVEC IL-1B NFkB p65 nuclear translocation imaging; activation, % at 2 µM; hit rate 0.3% among 94,000; AID 819, 2007;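 active = activation above 40%, about the mean plus 3 SD, also judged a hit on visual image review; inconclusive = activation above 40% but not a hit on visual review; inactive = activation not above 40% and no visual hit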;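 also: percent activation is computed from the nuclear over cytoplasmic p65 intensity ratio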
sEH activator – soluble epoxide hydrolase activators, primary screen, biochemical, human sEH; purified human sEH enzymatic activity, activator screen; activation, % at 2 µM; hit rate 0.04% among 91,000; in the data active = activation above about 37%
sEH inh – soluble epoxide hydrolase inhibitors, primary screen, biochemical, human sEH. AID 707, 2007. hit rate 0.34% among 91,000. Bifunctional epoxide hydrolase 2 (Homo sapiens), P34913. inhibition, % at 2 µM. recombinant human sEH enzymatic activity assay; in the data active = inhibition above about 80%
NFkB transloc inh – inhibitors of IL-1B driven NFkB p65 nuclear import, primary screen, imaging, HUVEC, IL-1B stimulus, high-content imaging; hit rate 0.43% among 94,000; HUVEC IL-1B NFkB p65 nuclear translocation imaging; AID 796, 2007; inhibition, % at 2 µM;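 active = inhibition above about 30% together with a positive call from visual inspection of the well image, limit read from the data; inconclusive = inhibition above a set limit but visual check negative; inactive = inhibition not above a set limit, visual check negative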;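 also: nuclear over cytoplasmic p65 intensity ratio measured by imaging; 0% = IL-1B stimulated DMSO wells and 100% = unstimulated DMSO wells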
HUVEC tox IL1B – cytotoxicity in IL-1B stimulated HUVEC, primary screen, cytotoxicity control for IL-1B NFkB translocation project, imaging, Hoechst nuclear count, IL-1B stimulus; hit rate 0.41% among 94,000; HUVEC cell count loss; cell count reduction, % at 2 µM;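 active = cell count reduction more than 3 SD above the screen-wide mean, cut at about 70% in these data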;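 also: normalized per plate to untreated control cells as the no-loss baseline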
Numbers without * were called inactive.

How did Cc1ccnc(NC(=O)CCC(=O)N(CC(=O)NC2CCCCC2)c2ccc3c(c2)OCO3)c1 do in these assays?
Cav3 T inh: -4.46*

Results for COCCNC(C(=O)Nc1cc(Cl)cc(Cl)c1)c1ccccc1 (centres undefined) ?
Cav3 T inh: -5.19*; NFkB transloc pot: 20.7; sEH activator: -9.7; sEH inh: 12.4; NFkB transloc inh: -20.7; HUVEC tox IL1B: 1.5

Results for c1ccc(-n2ncc3c2ncn2cnnc32)cc1 ?
Cav3 T inh: -0.0656; NFkB transloc pot: 9.2; sEH activator: 2.0; sEH inh: 0.1; NFkB transloc inh: -9.2; HUVEC tox IL1B: -10.4

Results for CC(C)C[C@H](NC(=O)OC(C)(C)C)c1nnc(SCc2ccccc2)o1 ?
Cav3 T inh: -4.81*; NFkB transloc pot: 8.9; sEH activator: -0.1; sEH inh: 2.0; NFkB transloc inh: -8.9; HUVEC tox IL1B: 1.7

What do the screens show for `Cc1cccc(-c2noc(CN(C(=O)c3ccc4c(c3)OCO4)C(C)C)n2)c1`?
Cav3 T inh: -5.14*; NFkB transloc pot: 16.0; sEH activator: -0.8; sEH inh: 2.1; NFkB transloc inh: -16.0; HUVEC tox IL1B: -19.4

What do the screens show for `COc1cc(OC)c(C2=NOC(C(=O)NCc3ccc4c(c3)OCO4)C2)cc1Cl` (centres undefined)?
Cav3 T inh: -2.31; NFkB transloc pot: -4.5; NFkB transloc inh: 4.5; HUVEC tox IL1B: -6.9

Results for O=C(OCn1ncc(Cl)c(Cl)c1=O)c1ccc(F)cc1 ?
Cav3 T inh: 0.171; NFkB transloc pot: -93.2; sEH activator: 0.8; sEH inh: 2.0; NFkB transloc inh: 93.2*; HUVEC tox IL1B: 28.8

What do the screens show for `O=c1ccn(-c2cccc(C(F)(F)F)c2)nc1-c1ccn(-c2ccccc2F)n1`?
Cav3 T inh: -7.96*; NFkB transloc pot: 1.9; sEH activator: -4.7; sEH inh: 4.3; NFkB transloc inh: -1.9; HUVEC tox IL1B: 20.6

Results for Cn1c(=O)c(NCCc2ccccc2)c2c3c(cccc31)C(=O)c1ccccc1-2 ?
Cav3 T inh: -10.5*; NFkB transloc pot: 17.2; sEH activator: -1.0; sEH inh: 3.6; NFkB transloc inh: -17.2; HUVEC tox IL1B: -31.8

What do the screens show for `CC(C)(C)OC(=O)NCCc1nnc(SCc2ccc(Cl)cc2Cl)o1`?
Cav3 T inh: -5.2*; NFkB transloc pot: 10.7; sEH activator: 5.7; sEH inh: -6.0; NFkB transloc inh: -10.7; HUVEC tox IL1B: -8.5

Results for Cc1nc(-c2ccc(Cl)cc2)sc1C1(C)CC(c2c(Cl)cccc2Cl)=NO1 (centres undefined) ?
Cav3 T inh: -0.381

How did CN1CCN(c2ccc([N+](=O)[O-])cc2/C=N/NC(=O)c2ccc(F)cc2)CC1 do in these assays?
NFkB transloc pot: -30.1; sEH activator: 5.8; sEH inh: -3.8; NFkB transloc inh: 30.1*; HUVEC tox IL1B: 12.5

Results for Cc1ccc(-c2nnn(CC(=O)N(c3ccc(F)cc3)C(C(=O)NC3CCCC3)c3ccco3)n2)o1 (centres undefined) ?
Cav3 T inh: 0.04

How did CCO[C@H]1OC(C(=O)Nc2ccccc2)=C[C@@H](c2ccc(Br)cc2)[C@@H]1CCCO do in these assays?
Cav3 T inh: -1.93

Results for CC(C)Cn1nnc2c(=O)oc3ccccc3c21 ?
NFkB transloc pot: -7.5; sEH activator: 3.5; sEH inh: -1.1; NFkB transloc inh: 7.5; HUVEC tox IL1B: 18.4

Results for CCNC(=O)[C@H]1O[C@@H](n2cnc3c(N)nc(NCCc4ccc(CCC(=O)O)cc4)nc32)[C@H](O)[C@@H]1O ?
Cav3 T inh: 1.3

Results for O=c1c(C(c2nnnn2C2CCCCC2)N2CCCCC2)coc2ccc(Cl)cc12 (centres undefined) ?
Cav3 T inh: -0.861

Results for CC(O)c1c(OCc2ccccc2)ncnc1OCc1ccccc1 (centres undefined) ?
Cav3 T inh: -5.11*; NFkB transloc pot: 5.2; sEH activator: -5.8; sEH inh: 8.2; NFkB transloc inh: -5.2; HUVEC tox IL1B: -18.6

How did CCC(C(=O)O/N=C(\N)c1ccccc1)c1ccccc1 (centres undefined) do in these assays?
Cav3 T inh: -3.63*; NFkB transloc pot: 4.7; sEH activator: 1.4; sEH inh: 0.9; NFkB transloc inh: -4.7; HUVEC tox IL1B: -13.5

What do the screens show for `COc1cccc(OC)c1C(=O)OCC(=O)Nc1ccc(OC(F)(F)F)cc1`?
Cav3 T inh: -4.82*; NFkB transloc pot: 3.2; sEH activator: -2.2; sEH inh: 3.0; NFkB transloc inh: -3.2; HUVEC tox IL1B: -16.2

Results for CC(C(=O)c1ccccc1)n1c(N2CCOCC2)nc2c1c(=O)n(C)c(=O)n2C (centres undefined) ?
Cav3 T inh: 0.395

How did Cc1ccc(S(=O)(=O)N2CCN(c3nc4ccccc4nc3-n3nc(C)cc3C)CC2)cc1 do in these assays?
NFkB transloc pot: 9.5; sEH activator: -3.9; sEH inh: 1.4; NFkB transloc inh: -9.5; HUVEC tox IL1B: -37.4

What do the screens show for `CCCCn1cnc2cc(NCc3ccncc3)ccc21`?
Cav3 T inh: 0.628; NFkB transloc pot: -0.1; sEH activator: 2.8; sEH inh: 2.2; NFkB transloc inh: 0.1; HUVEC tox IL1B: 3.8

Results for CCN1CCN(C(=O)C2(NC(=O)Nc3ccccc3Cl)CCCCC2)CC1 ?
Cav3 T inh: 0.269; NFkB transloc pot: 3.8; sEH activator: 7.5; sEH inh: -4.4; NFkB transloc inh: -3.8; HUVEC tox IL1B: -41.2

How did CCOC(=O)CN1C(=O)N[C@@H](CCc2ccccc2)C(C(=O)OC)=C1C do in these assays?
Cav3 T inh: 1.57

What do the screens show for `c1ccc(Cc2nn3c(COc4ccccc4)nnc3s2)cc1`?
Cav3 T inh: -1.26; NFkB transloc pot: 30.3; sEH activator: -9.5; sEH inh: 9.6; NFkB transloc inh: -30.3; HUVEC tox IL1B: 4.7

What do the screens show for `Cc1nc(CS(=O)(=O)c2ccccc2)cc(Sc2ccc(Cl)cc2Cl)n1`?
Cav3 T inh: -5.69*; NFkB transloc pot: -10.9; sEH activator: 7.1; sEH inh: -6.0; NFkB transloc inh: 10.9; HUVEC tox IL1B: -25.1

High-throughput results (PubChem BioAssay)
